Measurements reported in PubChem BioAssay (NCATS).
Inconclusive results are not listed. A call without a number means that no potency is given here. Calls of active or inactive are those of the source. Calls follow the shape of the dose curve; as a rule, active = well fitted cell-killing curve with a large enough effect; inconclusive = small, poorly fitted or top-dose-only effect; inactive = no such curve, though single readings can be large or run the other way.
Potency is read from the fitted curve at half-maximal effect.

Assay: Cell Viability - LYMP2-001 (AID 921);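 also: cells exposed to compound for 24 h at 37 °C; nearly all actives have a fitted effect of over 70% in size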
Conditions: LYMP2-001 lymphoblastoid cell viability; series mostly up to 92.2 µM
Description: NIH Chemical Genomics Center [NCGC]
NIH Molecular Libraries Screening Centers Network [MLSCN]
National Institutes of Environmental Health Sciences [NIEHS]
National Toxicology Program [NTP]
We have developed a 1536-well cell-based assay for quantitative high throughput screening (qHTS) against a number of cell lines to determine in vitro cytotoxicity of small molecules. This particular assay uses a human lymphoblastoid cell line (LYMP2-001) purchased from Coriell Institute for Medical Research.
NCGC Assay Protocol Summary:
The CellTiter-Glo luminescent cell viability assay (Promega) is a homogeneous method to measure the number of viable cells in culture. The end point readout of this assay is based on quantitation of intracellular ATP, an indicator of metabolic activity, using the luciferase reaction. Luciferase catalyzes the oxidation of beetle Luciferin to oxyluciferin and light in the presence of ATP. The luminescent signal is proportional to amount of ATP present.
Using the CellTiter-Glo luminescent cell viability assay, the amount of cellular ATP was measured in the lymphoblastoid cell line with complete culture medium following compound treatment for 24 hours. The assay was performed in opaque white Kalypsys 1536-well plates. In the screen, tetraoctylammonium bromide was used as positive control. Library compounds were measured for their ability to cause acute toxicity in the cell line, as reflected by a decrease in intracellular ATP levels, in a concentration-dependent manner. […] AC50 values were determined from concentration-response data modeled with the standard Hill equation.
qHTS protocol for CellTiter Glo lymphoblastoid cellular assay
[Step] [Parameter] [Value] [Description]
1. Reagent; 5 uL; 2500 lymphoblastoid cells/well
2. Time; 5 hr; 37 C incubation
4. Controls; 23 nL; Tetraoctylammonium bromide 6.4pM to 92 uM
5. Time; 24 hr; 37 C incubation
6. Reagent; 5 uL; CellTiter Glo reagent
7. Time; 30 min; Room Temperature
8. Detection; Luminescence; Viewlux plate reader
Keywords: cell viability, cytotoxicity, lymphoblastoid cell line, luminescence, NTPHTS, NTPHTS_NCGC, NIEHS, DSSTox, MLSMR, MLSCN, NIH Roadmap, qHTS, NCGC
With `CCCCC(CC)COC(=O)c1ccc(C(=O)OCC(CC)CCCC)c(C(=O)OCC(CC)CCCC)c1` (stereo not given) the Potency was “inactive”.
For `Nc1ccc(Cl)c(Cl)c1`, the Potency was “inactive”.
In the case of `C=C(Cl)CSC(=S)N(CC)CC`, the Potency is reported as “inactive”.
With `ClC(Cl)C(Cl)Cl` the Potency was “inactive”.
For `O=C(O)CCl`, the Potency was “inactive”.
For `Nn1cnnc1`, the Potency was “inactive”.
With `C(CCOCC1CO1)COCC1CO1` (stereo not given) the Potency was “inactive”.
With `CC(C)(COCC1CO1)COCC1CO1` (stereo not given) the Potency was “inactive”.
In the case of `COC(C)(C)C`, the Potency is reported as “inactive”.
In the case of `ClCCOCOCCCl`, the Potency is reported as “inactive”.
With `Nc1ccc(-c2ccc(N)c(Cl)c2)cc1Cl` the Potency was “inactive”.
For `C=CCOCC1CO1` (stereo not given), the Potency was “inactive”.
For `Oc1c(Cl)cccc1Cl`, the Potency was “inactive”.
In the case of `C=CC(=O)OCC(CC)CCCC` (stereo not given), the Potency is reported as “inactive”.
In the case of `Nc1ccc(Oc2ccc(N)cc2)cc1`, the Potency is reported as “inactive”.
With `Clc1ccccc1` the Potency was “inactive”.
With `C/C=C/CC#N` the Potency was “inactive”.
With `CCBr` the Potency was “inactive”.
In the case of `ClCCCCl`, the Potency is reported as “inactive”.
With `Nc1ccc([N+](=O)[O-])cc1[N+](=O)[O-]` the Potency was “inactive”.
With `Cl/C=C\Cl` the Potency was “inactive”.
For `Nc1cc(Cl)cc(C(=O)O)c1Cl`, the Potency was “inactive”.
For `COC(=O)c1ccccc1N`, the Potency was “inactive”.
For `N#C/C=C/C#N`, the Potency was 31.6 µM (active).
For `N#CC(O)c1ccccc1` (stereo not given), the Potency was “inactive”.
With `C/C=C/C=O` the Potency was “inactive”.
For `c1ccc(NNc2ccccc2)cc1`, the Potency was “inactive”.
In the case of `CC(C)(Cl)[N+](=O)[O-]`, the Potency is reported as “inactive”.
In the case of `Cc1cc(-c2ccc(N)c(C)c2)ccc1N`, the Potency is reported as “inactive”.
With `Clc1ccc(Cl)c(Cl)c1` the Potency was “inactive”.
In the case of `C=CC(=O)OCC(C)C`, the Potency is reported as “inactive”.
For `BrCCc1ccccc1`, the Potency was “inactive”.
With `Cc1ccccc1[N+](=O)[O-]` the Potency was “inactive”.
In the case of `Cc1ccc(N=C=O)cc1N=C=O`, the Potency is reported as “inactive”.
For `Nc1ccc(-c2ccccc2)cc1`, the Potency was “inactive”.
With `Clc1cccc(Cl)c1Cl` the Potency was “inactive”.
In the case of `CCCCCCCCCCCOC(=O)c1ccccc1C(=O)OCCCCCCCCCCC`, the Potency is reported as “inactive”.
In the case of `S=c1[nH]c2ccccc2[nH]1`, the Potency is reported as “inactive”.
For `CN(C)C(=O)Nc1cccc(C(F)(F)F)c1`, the Potency was “inactive”.
In the case of `Oc1ccc(Cl)c(Cl)c1Cl`, the Potency is reported as “inactive”.
